We go through 63 compounds from PubChem BioAssay AID588590 (National Center for Advancing Translational Sciences (NCATS), 2011).

In all, about 390,000 compounds went through this assay and about 4,000 (1%) were called active. Not shown: some 7% with an inconclusive outcome. The call rests on the fitted dose curve; in most records, active means well fitted inhibition curve with a large enough effect; inconclusive means small, poorly fitted or top-dose-only effect, or another doubt; inactive means no such curve, though single readings can be large or run the other way. This excerpt belongs to a sample that is enriched for actives.
Potency means the concentration at half of the fitted maximal effect.

Chain of DNA polymerase iota (Homo sapiens) (Q9UNA4 whole entry, looked up): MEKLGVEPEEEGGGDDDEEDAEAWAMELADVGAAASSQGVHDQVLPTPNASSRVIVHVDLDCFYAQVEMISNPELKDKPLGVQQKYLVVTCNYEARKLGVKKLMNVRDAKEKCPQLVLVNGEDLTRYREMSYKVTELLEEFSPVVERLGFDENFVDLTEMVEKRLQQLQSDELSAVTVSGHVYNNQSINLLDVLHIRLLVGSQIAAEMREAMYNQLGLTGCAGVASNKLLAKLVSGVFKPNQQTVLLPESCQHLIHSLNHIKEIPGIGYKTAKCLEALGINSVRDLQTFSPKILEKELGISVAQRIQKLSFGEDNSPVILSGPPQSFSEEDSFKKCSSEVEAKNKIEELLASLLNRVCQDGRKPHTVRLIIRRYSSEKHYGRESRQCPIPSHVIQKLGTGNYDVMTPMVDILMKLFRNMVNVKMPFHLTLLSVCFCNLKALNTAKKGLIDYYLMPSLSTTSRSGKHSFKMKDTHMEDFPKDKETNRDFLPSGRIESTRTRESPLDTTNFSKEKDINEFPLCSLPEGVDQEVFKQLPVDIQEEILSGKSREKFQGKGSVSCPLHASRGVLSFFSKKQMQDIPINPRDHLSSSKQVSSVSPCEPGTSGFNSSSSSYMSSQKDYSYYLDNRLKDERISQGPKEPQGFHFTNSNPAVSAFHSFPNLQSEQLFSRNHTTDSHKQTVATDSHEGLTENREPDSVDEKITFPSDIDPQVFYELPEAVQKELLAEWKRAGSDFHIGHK

The target in the test is DNA polymerase iota (Homo sapiens) (UniProt Q9UNA4). Kind of test: qHTS for Inhibitors of Polymerase Iota. The note with it: Pol iota fluorescent replication assay, 10 min; series mostly up to 115 µM; activity, negative = inhibition: at the top concentration. In outline:
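Pol iota at 10 nM preincubated 15 min with compounds at room temperature; reaction started with fluorescent substrate, 50 nM final. Fluorescence read kinetically at 0 and 10 min; buffer-only wells as negative control.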
Take `O=C(O)CSCC(=O)Nc1ccc(C(F)(F)F)cc1`: the “activity, negative = inhibition” value is 47.7% (inactive).

For `O=C1Nc2ccc([N+](=O)[O-])cc2C1=Nc1cccc(CO)c1`, the Potency was 7.94 µM (active).

Turning to `CCCCCC(=O)Nc1ccc(S(=O)(=O)Nc2ccc(Cl)nn2)cc1`, the “activity, negative = inhibition” value is -8.6% (inactive). Turning to `CCCCNC(=O)Cn1c(SCc2cccc(Cl)c2)nc2ccncc21`, the “activity, negative = inhibition” value is 24.8% (inactive). Same read-out and setting: in the case of `Cc1ccc(C(=O)OCC(=O)N2CC(C)CC(C)C2)cc1S(=O)(=O)N1CCCCC1` (stereo not drawn) it was 50.2% (inactive). Turning to `O=C(CCNC(=O)c1ccccc1)NN=Cc1ccc(Br)o1`, the Potency was 35.5 µM (active).

`CC(=O)c1ccc(NC(=O)c2nc3nc(C)cc(C(F)F)n3n2)cc1`: the “activity, negative = inhibition” value was -14.5% (inactive).

On to `OCCNc1ncnc2oc(-c3ccco3)c(-c3ccco3)c12`, for which the Potency is 12.6 µM (active). As to `ClC/C=C/C[n+]1ccccc1Cl`, the “activity, negative = inhibition” value was -0.0585% (inactive).

As to `CC(NC(=O)c1ccc(N2CCNCC2)c([N+](=O)[O-])c1)C12CC3CC(CC(C3)C1)C2` (stereo not drawn), the “activity, negative = inhibition” value was 6.58% (inactive). The same measure, in the same setting: in the case of `COc1ccc(OC)c(NC(=O)CN2CCCN(Cc3cc(C)ccc3C)S2(=O)=O)c1` it was 6.44% (inactive). On to `COc1cccc(CNC(=O)c2nnn(CC(=O)Nc3cc(Cl)ccc3C)c2N)c1`, for which the Potency is 50.1 µM (active).

Turning to `CCOC(=O)c1c(C)[nH]c(C)c1S(=O)(=O)N1CCC(C(=O)Nc2ccc(C)c(Cl)c2)CC1`, the “activity, negative = inhibition” value was 10.4% (inactive). The same measure, in the same setting: in the case of `CC(NC(=O)CCc1cn(Cc2ccccc2Cl)c2ccccc12)c1ccccc1` (stereo not drawn) it was 6.58% (inactive); in that of `Cc1c(C)n(Cc2ccc(Cl)cc2)c2ccc(C(=O)N3CCN(c4ccccc4F)CC3)cc12`, -14.6% (inactive); in that of `COc1ccccc1-c1cc2nc(C)c(CCC(=O)NC3CCCCC3)c(C)n2n1`, 14.6% (inactive). Same read-out and setting: the value for `CN(Cc1ccccc1)C(=O)c1cc2c(=O)n(C)c3ccccc3c2s1` was -0.232% (inactive); that for `O=C(Nc1ccc2oc(-c3ccc(O)c(Br)c3)nc2c1)c1cc2ccccc2o1` was 25% (inactive). As to `Cn1c(CC(=O)NNC(=O)c2ccccc2F)nc2ccccc21`, the Potency was 70.8 µM (active).

On to `COc1ccc(C)cc1NC(=O)COCc1cc(-c2cccs2)on1`, for which the “activity, negative = inhibition” value is -5.82% (inactive). Turning to `N#Cc1c(N2CCCCC2)nc(N)c2c(N)nc(SCC(=O)O)cc12`, the Potency was 7.08 µM (active). For `CC(C)Nc1nnc(SCC(=O)c2c[nH]c3ccccc23)s1`, the “activity, negative = inhibition” value is 16.3% (inactive). On the same count and under the same terms, in the case of `O=C(COc1ccccc1C(=O)Nc1ccccc1)Nc1cccc(F)c1` it was 3.23% (inactive); in that of `Cc1[nH]n(-c2ccc([N+](=O)[O-])cc2)c(=O)c1C=NCCN1CCN(C(=O)c2ccccc2F)CC1`, 2.23% (inactive). Regarding `COc1ccc(NC(=O)c2ccc3oc(=O)c(S(=O)(=O)c4ccc(F)cc4)cc3c2)c(OC)c1`, the “activity, negative = inhibition” value was 18.3% (inactive). With `COc1ccccc1CNC(=O)Cn1nc(C)c2nn(-c3ccc(Cl)cc3)c(C)c2c1=O`, the “activity, negative = inhibition” value was 19.7% (inactive). The same measure, in the same setting: in the case of `COc1ccc(S(=O)(=O)Nc2cccc3cccnc23)c(N)c1` it was 13.3% (inactive); in that of `COc1ccc2[nH]c(=O)c(CNc3ccc(C)c(C)c3)cc2c1`, 6.15% (inactive); in that of `COc1ccc(Cl)cc1S(=O)(=O)N1CCN(CC(=O)C(C)(C)C)CC1`, -2.4% (inactive). For the compound `O=S(=O)(c1ccc2nc(N3CCN(c4cccc(Cl)c4)CC3)ccc2c1)N1CCCCC1`, the “activity, negative = inhibition” value was -5.47% (inactive). On the same count and under the same terms, in the case of `CCN(CC)S(=O)(=O)c1ccc2c(c1)N(CC(=O)NCc1ccccc1)C(=O)CS2` it was 13.7% (inactive); in that of `Cc1cc(C)cc(NS(=O)(=O)c2ccc3[nH]cc(C(=O)N4CCCCC4)c(=O)c3c2)c1`, -3.74% (inactive). In the case of `Cc1ccc(-c2nc3ccccn3c2Nc2ccc(F)cc2)o1`, the “activity, negative = inhibition” value was 21.9% (inactive). On the same count and under the same terms, in the case of `CCCN1C(=O)C(NS(=O)(=O)c2ccc(N)cc2)(C(F)(F)F)C(C(=O)OC)=C1C` (stereo not drawn) it was 21.5% (inactive); in that of `Brc1nc2ncnc(NCc3ccco3)c2[nH]1`, -12.7% (inactive). The same measure, in the same setting: the value for `COc1cc(OC)cc(-c2nc3nc(C)c(CCC(=O)Nc4ccc(C)cc4)c(C)n3n2)c1` was 25.1% (inactive). Same read-out and setting: the value for `Cc1cc[n+](C2CCCCC2)cc1` was 41.1% (inactive); that for `CCN(CC)S(=O)(=O)c1cccc(-c2n[nH]c(=S)n2/N=C/c2ccc(C(=O)OC)cc2)c1` was 10.3% (inactive). Consider `Cc1ccc(C(=O)NNc2ncnc3ccccc23)cc1`, for which the “activity, negative = inhibition” value was -4.31% (inactive). Still for that read-out and setting: the value for `COc1cc(/C=C/C(=O)OCC(=O)NC(=O)NCc2ccccc2)ccc1OCC#N` was -6.58% (inactive).

Consider `CCc1ccc(NC(=O)CN2C(=O)CCSc3ccc(S(=O)(=O)N4CCCC4)cc32)cc1`, for which the “activity, negative = inhibition” value was 8.35% (inactive). Take `Cc1ccc(-c2nn(-c3ccccc3)cc2/C=C2\SC(=S)N(CCCCCC(=O)O)C2=O)o1`: the Potency is 89.1 µM (active). Take `Cc1ccc(C(=O)N/C(=C\c2ccco2)C(=O)N2CCSCC2)cc1C`: the “activity, negative = inhibition” value was 21.8% (inactive). Same read-out and setting: in the case of `Cc1cccc2cc(CN(Cc3cccs3)C(=S)NCc3ccco3)c(=O)[nH]c12` it was 10.6% (inactive); in that of `CSc1cccc(NC(=O)CN2C(=O)CCc3cc(S(=O)(=O)N4CCCCC4)ccc32)c1`, -12.3% (inactive).

For the compound `CC(C)c1ccc(NS(=O)(=O)c2ccc3[nH]cc(C(=O)NC4CCCC4)c(=O)c3c2)cc1`, the Potency was 79.4 µM (active). Consider `CCc1cccc(C)c1NS(=O)(=O)c1ccc(-c2cc(C)no2)s1`, for which the “activity, negative = inhibition” value was -1.65% (inactive). Same read-out and setting: the value for `CCN1CCN(CCCNC(=O)c2cnn(-c3ccc(C)cc3C)c2C2CCN(C(=O)OC(C)(C)C)CC2)CC1` was 28.9% (inactive). In the case of `C=CC1=C(C(=O)O)N2C(=O)[C@@H](NC(=O)/C(=N\OCC(=O)O)c3csc(N)n3)[C@H]2SC1`, the Potency was 50.1 µM (active). For `COc1ccc(NC(=O)C2CCCN(S(=O)(=O)c3cccc4nonc34)C2)cc1Cl` (stereo not drawn), the “activity, negative = inhibition” value is -4.75% (inactive). For the compound `COC(=O)c1cc(NC(=O)c2cnc(SC)nc2-c2ccccc2)cc(C(=O)OC)c1`, the “activity, negative = inhibition” value was 29.1% (inactive). In the case of `COc1ccccc1-c1ccnc2[nH]n(-c3ccccc3)c(=O)c12`, the “activity, negative = inhibition” value is -9.07% (inactive). Turning to `CN(CCOc1ccccc1)C(=O)c1cc(COc2c(F)cccc2F)on1`, the “activity, negative = inhibition” value was 18.1% (inactive). The same measure, in the same setting: in the case of `Cc1ccc(N2C(=O)S/C(=C/c3cn(C)c4ccccc34)C2=O)cc1` it was 40.9% (inactive).

Consider `Cc1cc(-c2n[nH]c(=S)n2/N=C/c2ccco2)n[nH]1`, for which the Potency is 44.7 µM (active).

With `CN(C)c1ccc(/C=C/c2sc3ccccc3[n+]2CCCCBr)cc1`, the “activity, negative = inhibition” value is 41.8% (inactive).

For the compound `CCc1ccc(S(=O)(=O)c2nnn3c2nc(NCc2ccccc2OC)c2cc(Cl)ccc23)cc1`, the “activity, negative = inhibition” value is 26.5% (inactive). For the compound `S=c1[nH]nc(-c2ccco2)n1/N=C/c1ccc(Br)s1`, the “activity, negative = inhibition” value was 7.83% (inactive). For `COc1ccc(CNC(=O)c2ccc(NC(=O)N3CC4CCCN4c4ccccc43)cc2)cc1` (stereo not drawn), the “activity, negative = inhibition” value is 29.1% (inactive). In the case of `O=C1/C(=C/c2coc3ccc(O)cc3c2=O)SC(=S)N1c1ccccc1`, the “activity, negative = inhibition” value is -10.5% (inactive). On the same count and under the same terms, the value for `COc1ccc(CC(=O)n2nc(-c3cccnc3)nc2N)cc1` was 18.7% (inactive). Turning to `Cc1ccc(/C=N/NC(=O)c2cc3ccccc3cc2O)o1`, the Potency is 50.1 µM (active). Consider `CS(=O)(=O)N(CC(=O)NCc1ccco1)c1ccc2c(c1)OCO2`, for which the Potency was 70.8 µM (active).
